Results taken from ChEMBL document CHEMBL4513146, “CO-ADD screening of Karazin Kharkiv National University (Ukraine) compounds”.
Results with a measured potency or affinity are listed apart.

Experiments:
Klebsiella pneumoniae = conditions: Concentration 32 ug.mL-1;; ASSAY_TEST Inhibition of Bacterial Growth; detection method Absorption (OD600); MEDIA CAMHB; plate type 384well; NBS; CORNING #3640; time 18 hr
Candida albicans = conditions: Concentration 32 ug.mL-1; ASSAY_TEST Inhibition of Fungal Growth; detection method Absorption (OD530)
Cryptococcus neoformans = conditions: Concentration 32 ug.mL-1; ASSAY_TEST Inhibition of Fungal Growth; detection method Resazurin; Absorption (OD600-OD570); plate type 384well; NBS; CORNING #3640

Row | SMILES | Inhibition (Klebsiella pneumoniae) | Inhibition (Candida albicans) | Inhibition (Cryptococcus neoformans)
1 | CCCCOc1ccc(-c2cc3c4nnc(SCC(=O)NCc5ccccc5)n4ccn3n2)cc1 | -0.43% | 3.39% | -8.72%
2 | CCOc1ccc(-n2ccn3c(SCC(=O)Nc4cccc(CC)c4)nnc3c2=O)cc1 | -1.92% | 12.86% | -9.18%
3 | Cc1ccc(-c2ccc3nn(CC(=O)Nc4ccc(Cl)c(C(F)(F)F)c4)c(=O)n3n2)cc1C | 0.66% | 5.4% | -13.03%
4 | Cc1ccc(NC(=O)Cn2nc3c(Oc4ccccc4C)nccn3c2=O)cc1F | 11.18% | -0.61% | -11.02%
5 | CCCCN(CC)C(=O)CSc1nnc2c(=O)n(Cc3ccccc3F)ccn12 | 7.9% | 2.5% | -19.25%
6 | Cc1cc2nn(CC(=O)NC3CCCCC3)c(=O)n2c(Nc2ccc(F)c(C)c2)n1 | 19.39% | 3.39% | -7.59%
7 | Cc1ccc(Oc2nc3ccccc3n3c(=O)n(CC(=O)Nc4ccccc4C(F)(F)F)nc23)cc1 | 13.52% | 1.1% | -22.18%
8 | Cc1nnc2c(=O)n(CC(=O)NC3CCCC3)c3ccccc3n12 | 6.01% | 0.18% | -17.78%
9 | CCCCOc1ccc(-c2cc3c4nnc(SCC(=O)Nc5ccccc5F)n4ccn3n2)cc1 | -0.1% | 7.26% | -10.98%
10 | CC1CCCN(c2nccn3c(=O)n(CC(=O)Nc4ccc5c(c4)OCO5)nc23)C1 (centres undefined) | 1.66% | -0.45% | -11.4%
11 | Cc1cccc(NC(=O)c2ccc3nnc(SCC(=O)Nc4ccc(Br)cc4)n3c2)c1 | 7.72% | 7.81% | -6.93%
12 | CCOc1ccc(N(Cc2cccc(F)c2)S(=O)(=O)c2ccc3nncn3c2)cc1 | 6.73% | 1.76% | -4.27%
13 | CC(C)Cn1c(=O)c2sccc2n2c(=O)n(Cc3ccccc3Cl)nc12 | 3.91% | 1.39% | -28.89%
14 | O=C(Cn1nc2c3cc(-c4ccc(F)cc4)nn3ccn2c1=O)N1CCN(c2ccccc2F)CC1 | 8.2% | 2.96% | -19.92%
15 | CCOc1ccc(NC(=O)Cn2nc3c(Sc4ccc(C)cc4C)nccn3c2=O)cc1 | 3.27% | 6.36% | -11.66%
16 | O=C(Cn1nc2ccc(SCc3ccc(Cl)cc3)nn2c1=O)Nc1cccc(F)c1 | -5.89% | 31.36% | -11.95%
17 | Cc1cc(C)cc(NC(=O)Cn2nc3c(N4CCCC4)nccn3c2=O)c1 | 18.22% | 0.29% | -23.65%
18 | COc1ccc(NC(=O)Cn2nc3ccc(-c4ccc(C)c(C)c4)nn3c2=O)cc1OC | 6.13% | 32.8% | -43%
19 | COc1ccc(-c2cc3c4nn(CC(=O)Nc5ccccc5)c(=O)n4ccn3n2)cc1 | 8.66% | 6.28% | -7.06%
20 | CSc1cccc(NC(=O)Cn2nc3c(N4CCCC(C)C4)nccn3c2=O)c1 (centres undefined) | 8.54% | 6.43% | -37.15%
21 | Cc1cc(C)c(NC(=O)Cn2nc3c(N4CCCC(C)C4)nccn3c2=O)c(C)c1 (centres undefined) | -3.43% | -1.23% | -2.74%
22 | CC(C)c1nnc2c(SCC(=O)Nc3ccc(Br)cc3F)nc3ccccc3n12 | 8.89% | 0.43% | -17.6%
23 | Cc1ccc(Oc2nccn3c(=O)n(CC(=O)Nc4ccc5c(c4)OCO5)nc23)cc1 | 3.22% | -1.46% | -8.87%
24 | CC(C)CCn1c(=O)c2sccc2n2c(=O)n(CC(=O)NC(C)C)nc12 | 5.25% | -0.52% | -18.15%
25 | Cc1cc(C)c(NC(=O)CSc2nnc3ccc(C(=O)Nc4cccc(F)c4)cn23)c(C)c1 | 4.12% | 1.89% | -5.55%
26 | Cc1nnc2c(S(=O)(=O)N(Cc3ccc(F)cc3)c3ccc(Cl)cc3)cccn12 | 5.76% | 4.67% | -7.17%
27 | CCOc1ccc(NC(=O)Cn2nc3c(Sc4ccccc4)nccn3c2=O)cc1 | 8.21% | 7.49% | -21.93%
28 | Cc1ccc(NC(=O)Cn2nc3ccc(SCc4ccc(Cl)cc4)nn3c2=O)c(C)c1 | 5.23% | 4.69% | -27.61%
